From PubChem BioAssay
V-ATPase pH = yeast V-ATPase proton transport regulation by pHLuorin | S. cerevisiae, pHLuorin cytosolic pH fluorescence | response, % at 10 µM | 350,000 tested, 0.37% active | AID 504577; in the data active means response mostly above about 7.3%, no sharp cut-off; inactive means mostly below about 5.4%; further: actives read high
VLA-4 inh = inhibition in a human VLA-4 binding assay | inhibition, % (about 7 µM as worked out from the volumes in the protocol) | 330,000 tested, 0.2% active | AID 2557 | VLA-4 expressing cells, ligand binding flow cytometry; in the data active means inhibition above about 50%
JMJD2C inh = inhibitors of human GASC-1 (JMJD2C) demethylase; GST-JMJD2C(1-420) H3K9me3 demethylation, DELFIA europium; AID 2099; inhibition, % at 2.35 µM; 330,000 tested, 0.069% active; Q9H3R0;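 active means more than half of a compound's replicate wells show inhibition beyond 50%, single wells judged on their own value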;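 further: signal counts dimethyl H3K9 product captured on neutravidin plate; 0% = median of DMSO wells and 100% = 0.3 times that DMSO median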
Target sequence (Q9H3R0 1-420 limits assumed): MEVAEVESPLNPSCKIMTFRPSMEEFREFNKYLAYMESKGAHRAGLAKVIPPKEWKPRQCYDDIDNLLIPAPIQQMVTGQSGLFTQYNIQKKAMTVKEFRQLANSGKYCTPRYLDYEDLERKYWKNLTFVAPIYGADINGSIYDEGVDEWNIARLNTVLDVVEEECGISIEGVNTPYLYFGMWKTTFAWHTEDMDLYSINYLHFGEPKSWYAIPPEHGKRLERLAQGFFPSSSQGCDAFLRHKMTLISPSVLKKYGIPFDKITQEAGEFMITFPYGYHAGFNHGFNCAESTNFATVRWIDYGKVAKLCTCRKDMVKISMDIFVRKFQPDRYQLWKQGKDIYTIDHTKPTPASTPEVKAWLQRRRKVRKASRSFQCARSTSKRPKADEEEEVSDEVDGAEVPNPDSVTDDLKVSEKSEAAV
Granule exo inh = lytic granule exocytosis inhibition. 360,000 tested, 0.66% active. TALL-104 LAMP-1 surface exposure, flow cytometry; cells stimulated with thapsigargin and PMA. inhibition, % at 10 µM;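 active means inhibition above about 55%, limit read from the data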
m5-HT2A agonist = mouse HTR2A agonism via beta-arrestin recruitment | P35363 | 360,000 tested, 0.66% active | activation, % at 7.6 µM | AID 624169 | CHO-K1 mHTR2A beta-arrestin complementation, luminescence; percent of 30 µM serotonin response;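 active means activation above a run cutoff, the mean activation of all tested compounds plus 3 SD, cut at about 14% in these data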;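 further: 0% = plate median of compound wells and 100% = 30 µM serotonin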
MEX-5 binding = C. elegans MEX-5 TCR-2 RNA binding activity. Q9XUB2. MEX-5/FITC-TCR2 RNA binding, fluorescence polarization; active compounds read low. activity score (negative = inhibition of binding), % at 10 µM. 300,000 tested, 0.38% active. AID 1832;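 active means inhibition past about -25% in most replicates, and total fluorescence under double the plate's negative control median, limit read from the data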;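 further: 0% = DMSO and -100% = 5 µM competing unlabeled TCR2 RNA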
* hit, by the source's call; . = no result shown. This is a sample that favours compounds with a hit; in the whole collection about 2.2% have one here.

SMILES	V-ATPase pH	VLA-4 inh	JMJD2C inh	Granule exo inh	m5-HT2A agonist	MEX-5 binding
Cc1cccc(N(CC(=O)NC2CCCC2)C(=O)CNC(=O)c2ccco2)c1C	1	7	-3	4	-6	2
COc1cc(C2Oc3ccccc3C=C2[N+](=O)[O-])cc(OC)c1OC (centres undefined)	3	.	.	60*	5	.
O=C(CS(=O)c1ccc(C(F)(F)F)cc1[N+](=O)[O-])Oc1ccccc1 (centres undefined)	-3	25	-8	56*	2	-1
COc1ccc(-c2nnc(N3CCCCC3)c3ccccc23)cc1	2	-106	-4	0	3	0
Cc1cc(C)n(C(CC(=O)N2CCc3ccccc3C2)C(=O)O)n1 (centres undefined)	16*	3	11	-3	6	1
O=C(O)c1sccc1Oc1ccc(NS(=O)(=O)c2cccc(F)c2)cc1	5	7	-5	-12	9	3
CN=c1c([N+](=O)[O-])nn(-c2ccc3c(c2)OCCO3)n1O	0	0	6	4	4	0
CC(C)c1ccc(NC(=O)COc2ccc(S(=O)(=O)N3CCOCC3)cc2)cc1	4	1	-12	0	-5	-1
O=C(NC(=S)N1CCN(c2ccccc2)CC1)c1ccc(S(=O)(=O)N2CCOCC2)cc1	3	-32	8	4	3	-2
COc1cc(/C=C2\CCC/C(=C\c3ccc(O)c(OC)c3)C2=O)ccc1O	1	-5	6	16	-5	0
Cc1ccc(CCNS(=O)(=O)c2ccc3c(c2)C(C)(C)C(=O)N3C)cc1	25*	-24	-4	-6	-5	-3
CCOc1cc2c(cc1/C=C(/C#N)c1ccc(C(=O)O)cc1)OCO2	-3	-3	-14	-3	0	-32*
Cn1cc(/C=N/n2cnc3scc(-c4ccc(Cl)cc4)c3c2=O)c2ccccc21	-6	19	4	0	-8	-28*
O=C1C2=C(SCCS2)C(=O)N1c1ccccc1	-1	-5	-1	-2	-3	-45*
O=C1C=C(c2c(O)ccc3ccccc23)c2ccccc2C1=O	5	.	.	104*	15*	.
O=c1c2ccccc2oc2ccc(NCCCn3ccnc3)cc12	8	11	-10	-10	-10	-27*
O=C1N=C(N2CCCCC2)S/C1=C/C1=Cc2ccccc2OC1	2	1	-14	0	-2	-43*
O=C(CSc1ccccc1)Nc1cccnc1	14*	8	11	-1	2	0
CCN(CC)c1ccc(NC2=C(Cl)C(=O)c3ccccc3C2=O)cc1	7	54*	2	67*	6	.
O=C(c1cc(-c2ccccc2)on1)N1CCN(c2ccccc2)CC1	-1	-1	-9	9	8	-3
COc1ccc(CC(=O)Oc2ccc(C(C)C)cc2)cc1S(=O)(=O)N1CCOCC1	25*	7	1	-6	2	-6
Cc1ccc(C(=O)NNC(=O)c2ccoc2C)s1	-3	.	.	-2	4	.
Cc1noc(C)c1COc1ccc(C(=O)N2CCN(S(=O)(=O)c3ccc(F)cc3)CC2)cc1	1	.	.	7	5	.
C=CCn1c(=O)[nH]c2nc3cc(N=CN(C)C)c(C)cc3nc2c1=O	0	-12	-4	-3	0	-51*
Cc1ccc(C)c(NNC(N)=S)c1	4	19	1	1	5	0
SMILES	V-ATPase pH	VLA-4 inh	JMJD2C inh	Granule exo inh	m5-HT2A agonist	MEX-5 binding
Cc1ccc(NC2=C(Cl)C(=O)c3ccccc3C2=O)cc1	3	21	13	74*	-1	2
CC(=O)Nc1ccc2nc(-c3cccs3)[nH]c2c1	2	94*	2	-1	5	0
CC(C)(C)[C@@H]1COC(=O)[C@H](Cc2ccc(F)cc2)CC/C=C\C[C@@H](CC(=O)N(CCO)Cc2ccccc2)C(=O)N1	2	-1	2	-8	-10	.
c1ccc(COc2ccc(OCCN3CCCC3)cc2)cc1	0	11	10	0	8	0
Cc1ccc(OCCN2C(=O)C(=O)c3cc(C)ccc32)cc1	0	47	-3	72*	-5	-2
COc1cc(/C=C2/C(=O)CNC2=O)ccc1O	1	2	-8	0	-1	44
